Reference: PubChem BioAssay (NCATS)
Values joined by “and” are separate entries in the source; they are usually repeats but may differ in a detail not shown here. Equal entries are not always repeated. Records with an inconclusive call do not appear. Active and inactive are the calls of the source. Unless noted, calls follow the shape of the dose curve; as a rule, active = well fitted curve in the direction sought with a large enough effect; inconclusive = small, poorly fitted or top-dose-only effect, or another doubt; inactive = no such curve, though single readings can be large; an effect the other way counts as inactive or inconclusive.

Key:
[1] = molecular target: Cellular tumor antigen p53 (Homo sapiens) (UniProt P04637); assay: Primary qHTS for small molecule compounds that upregulate eGFP-tagged delta133p53alpha (in N-terminal) cells. (AID 2060322); conditions: NCI-H358 eGFP-delta133p53alpha fluorescence, 24 h; activation: hits give high values;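 also: 0% = DMSO vehicle and 100% = reference activator; nearly all actives have a fitted effect of over 75% in size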
Summary of the method: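 NCI-H358 cells pre-induced 24 h with 10 ng/ml doxycycline to express N-terminal eGFP-delta133p53alpha, then dosed 24 h at 37C without doxycycline; fixed, Hoechst-stained, GFP intensity by laser scanning cytometry, normalized to DMSO (0%) and 57.5 uM 5-azacytidine (100%).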

[2] = molecular target: Cellular tumor antigen p53 (Homo sapiens) (UniProt P04637); assay: Primary qHTS for small molecule compounds that upregulate eGFP-tagged delta133p53alpha (in C-terminal) cells. (AID 2060324); conditions: NCI-H358 delta133p53alpha-eGFP (C-terminal tag), GFP fluorescence imaging, 24 h; series mostly up to 57.5 µM;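 also: 0% = DMSO wells and 100% = 57.5 µM 5-azacytidine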
Summary of the method: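 C-terminal eGFP-tagged delta133p53alpha NCI-H358 line; dox-induced (100 ng/ml, 24 h) then plated without dox; compounds pinned in titration, 24 h 37 °C/5% CO2; PFA fix, Hoechst nuclei; GFP by LSC.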

[3] = molecular target: Aldehyde dehydrogenase, mitochondrial (Homo sapiens) (UniProt P05091); assay: qHTS for Inhibitors of the Aldehyde Dehydrogenase Family (ALDH2) Validation screens (AID 2061302; active = well fitted inhibition curve with a large enough effect; title and protocol of this record describe different tests;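 also: plate controls were DMSO vehicle for no effect and maximal DPI positive control response for full effect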); conditions: ALDH inhibition qHTS; series mostly up to 42.6 µM
[4] = molecular target: Retinaldehyde dehydrogenase 3 (Homo sapiens) (UniProt P47895); assay: qHTS for Inhibitors of the Aldehyde Dehydrogenase Family (ALDH1A3) Validation screen (AID 2061312); conditions: ALDH1A3 enzyme inhibition qHTS validation, fluorescence; series mostly up to 84.7 µM; also: % is scaled to controls: 0 for no effect and ±100 for the full control effect; nearly all actives have a fitted effect of over 45% in size

Cellular tumor antigen p53 (Homo sapiens), sequence (P04637 whole entry, looked up): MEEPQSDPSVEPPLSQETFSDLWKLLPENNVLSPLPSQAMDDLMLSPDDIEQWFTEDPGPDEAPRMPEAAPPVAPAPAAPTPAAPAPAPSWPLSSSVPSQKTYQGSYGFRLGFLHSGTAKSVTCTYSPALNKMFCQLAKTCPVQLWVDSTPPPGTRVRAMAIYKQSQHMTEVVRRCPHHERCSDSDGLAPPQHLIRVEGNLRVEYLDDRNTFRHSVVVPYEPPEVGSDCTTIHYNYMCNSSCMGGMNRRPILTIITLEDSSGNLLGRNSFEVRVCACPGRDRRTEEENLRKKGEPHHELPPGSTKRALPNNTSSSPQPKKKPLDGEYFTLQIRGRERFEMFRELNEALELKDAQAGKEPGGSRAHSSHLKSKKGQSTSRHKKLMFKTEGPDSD

C[C@]12CCC(=O)C=C1CC[C@@H]1[C@@H]2C(=O)C[C@@]2(C)[C@H]1CC[C@]2(O)C(=O)CO
inactive: activation [1] 0.837% and -9.81% | Potency [2] | Potency [3] | Potency [4]

CC1(C)CCC=[N+]1[O-]
inactive: activation [1] 8.43% | Potency [2] | Potency [3] | Potency [4]

CCCCCCCCCCCCCCC[C@H](O)[C@H](N)CO
inactive: activation [1] 14.1% | Potency [2] | Potency [3] | Potency [4]

CC1(C)C(=O)N(CCN2CCC(C(=O)c3ccc(F)cc3)CC2)c2ccccc21
inactive: activation [1] -67.7% and -2.62% | Potency [2] | Potency [3] | Potency [4]

COC(=O)c1c(C)[nH]c(C)c1C(=O)c1ccccc1Cc1ccccc1
inactive: activation [1] -23.2% | Potency [2] | Potency [3] | Potency [4]

C[C@]12CC[C@@H]3c4ccc(O)cc4C[C@@H](CCCCCCCCCS(=O)CCCC(F)(F)C(F)(F)F)[C@H]3[C@@H]1CC[C@@H]2O (stereo partly specified)
inactive: activation [1] 5.86% and -66.3% | Potency [2] | Potency [3] | Potency [4]

CCOC(=O)C1=C(C)NC(C)=C(C(=O)OC)C1c1cccc(Cl)c1Cl (stereo unspecified)
inactive: activation [1] 16.4% and -13.8% | Potency [2] | Potency [3] | Potency [4]

CCCCCCCC/C=C\CCCCCCCC(=O)NCCc1ccc(O)c(O)c1
inactive: activation [1] 9.28% | Potency [2] | Potency [3] | Potency [4]

O=C1C2C=CC=CC2=NC(=S)N1CCN1CCC(=C(c2ccc(F)cc2)c2ccc(F)cc2)CC1 (stereo unspecified)
inactive: activation [1] -39.4% | Potency [2] | Potency [3] | Potency [4]
